Assay [1] relates to guinea pig Dopamine Transporter (DAT), gene 100714898. The experiment in a line: NVS_TR_gDAT: NovaScreen (NVS) Transporter Assay for guinea pig Dopamine Transporter (DAT) (AID 2283369).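 Also: active compounds lower bound radioligand signal relative to DMSO.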 A digest of the protocol: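 Guinea pig striatal membranes; radioligand displacement measured by filter-based scintillation counting 2 h after dosing. Initial duplicate screen at 25 uM, then concentration-response up to 50 uM for hits; loss of signal versus DMSO baseline.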

The target of assay [2] is Peroxisome proliferator-activated receptor gamma (Homo sapiens) (UniProt P37231). The experiment in a line: NVS_NR_hPPARg: NovaScreen (NVS) Nuclear Receptor Binding Assay for human Peroxisome Proliferator-activated Receptor gamma (PPARg) (AID 2283370). The gist of the method:
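Cell-free binding to extracted PPARg protein, read by fluorescence polarization 2 h after dosing; loss of signal relative to DMSO baseline marks displacement. Primary screen in duplicate at 25 uM, actives retested in concentration series.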

The target in assay [3] is human Dopamine Transporter (DAT), SLC6A3 (gene 6531) (UniProt Q01959). As to the kind of experiment: NVS_TR_hDAT: NovaScreen (NVS) Transporter Assay for human Dopamine Transporter (DAT) (AID 2283374).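 Also: activity means loss of bound radioligand signal relative to DMSO.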 The procedure: NVS_TR_hDAT is a biochemical, single-readout assay that uses extracted gene-proteins in a cell-free assay. Measurements were taken 1 hour after chemical dosing in a 96-well plate.NVS_TR_hDAT is one of one assay component(s) measured or calculated from the NVS_TR_hDAT assay. It is designed to make measurements of radioligand binding, a form of binding reporter, as detected with scintillation counting signals by Filter-based radiodetection technology.Data from the assay component NVS_TR_hDAT was analyzed into 1 assay endpoint. This assay endpoint, NVS_TR_hDAT, was analyzed in the positive analysis fitting direction relative to DMSO as the negative control and baseline of activity. Using a type of binding reporter, loss-of-signal activity can be used to understand changes in the binding as they relate to the gene SLC6A3. Furthermore, this assay endpoint can be referred to as a primary readout, because the performed assay has only produced 1 assay endpoint. To generalize the intended target to other relatable targets, this assay endpoint is annotated to the transporter intended target family, where the subfamily is neurotransmitter transporter.
Sequence of human Dopamine Transporter (DAT), SLC6A3 (gene 6531) (Q01959 whole entry, looked up): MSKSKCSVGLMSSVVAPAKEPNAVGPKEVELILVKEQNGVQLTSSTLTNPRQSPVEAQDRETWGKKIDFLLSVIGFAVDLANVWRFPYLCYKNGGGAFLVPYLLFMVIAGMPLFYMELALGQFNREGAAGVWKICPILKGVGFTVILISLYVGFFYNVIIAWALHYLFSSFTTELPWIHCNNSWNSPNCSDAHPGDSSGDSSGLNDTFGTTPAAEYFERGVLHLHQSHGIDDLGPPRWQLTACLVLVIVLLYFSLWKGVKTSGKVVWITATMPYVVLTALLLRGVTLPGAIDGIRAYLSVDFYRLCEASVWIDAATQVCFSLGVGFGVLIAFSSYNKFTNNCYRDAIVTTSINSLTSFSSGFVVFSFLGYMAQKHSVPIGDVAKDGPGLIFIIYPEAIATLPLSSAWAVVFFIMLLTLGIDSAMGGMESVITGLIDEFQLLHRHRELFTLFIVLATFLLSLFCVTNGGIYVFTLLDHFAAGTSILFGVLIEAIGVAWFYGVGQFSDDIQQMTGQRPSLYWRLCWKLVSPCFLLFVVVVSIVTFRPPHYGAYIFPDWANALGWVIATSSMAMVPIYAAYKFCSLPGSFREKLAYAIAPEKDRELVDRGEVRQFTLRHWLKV
Binding assays used specific radioligands (tritiated, iodinated) with non-radioactive competitive displacement ligands in agonist or antagonist protocols (as indicated) and various reference compounds and inhibitors to titrate specific binding to receptors and transporters. Most enzyme assays (CYPs, kinases, phosphatases, proteases, HDACs) used recombinant protein and specific substrates (fluorescence mostly, some colorimetric and radioactive) and inhibitors, followed by a biochemical separation of substrate and product. All assays for the biochemical HTS were initially run in duplicate at a single concentration (10 uM for CYP450 assays and 25 uM for all others). […] Each assay was run with positive and negative controls, and concurrent controls on every plate. The follow-up (secondary) screen tested active chemical-pairs in concentration series, as well as a few additional assays not tested in the primary screen, some selected negative inactives, and several cases re-run in the concentration series for confirmatory purposes.

The target in assay [4] is human Norepinephrine Transporter (NET), SLC6A2 (gene 6530) (UniProt P23975). As to the kind of experiment: NVS_TR_hNET: NovaScreen (NVS) Transporter Assay for human Norepinephrine Transporter (NET) (AID 2283377).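 Also: cell-free membrane protein extracted from CHO cells expressing human NET; displacement of radioligand from human NET seen as loss of scintillation signal.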 The gist of the method:
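In this cell-free binding screen, chemicals at 25 uM (duplicate) compete with a radioligand for CHO-derived human NET over 1 hour, with filter-based radiodetection.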

For assay [5], the target named is Estrogen receptor beta (Homo sapiens) (UniProt Q92731). As to the kind of experiment: OT_ER_ERbERb_1440: Odyssey Thera (OT) 24-hour HEK293T Protein-Complementation Assay for Estrogen Receptor-beta/-beta Homodimer (AID 2283380).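 Also: fluorescence gain from ER beta LBD homodimer complementation read by laser scanning cytometry; scored as signal increase over DMSO baseline for both agonists and antagonists.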 The gist of the method:
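HEK293T cells stably expressing human ER-beta LBD (aa 310-547) PCA homodimer pair, dosed 24 h; formaldehyde-fixed, Draq5-stained. Readout: increase in nuclear (agonist) or nuclear plus cytoplasmic (antagonist) fluorescence intensity versus DMSO, gain-of-signal fitting.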

In assay [6] the target is Estrogen receptor (Homo sapiens) (UniProt P03372). As to the kind of experiment: OT_ERa_GFPERaERE_0480: Odyssey Thera (OT) 8-hour HeLa Transcription Induction Assay for Estrogen Receptor (AID 2283381; active = hit-call score of the fitted dose curve at least 0.9, where 1 is the maximum; inactive = score below 0.9). A digest of the protocol:
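Fluorescence microscopy with high-content image analysis measures ERE-driven GFP induction in HeLa cells at 8 h post-dose. Increases fitted against DMSO baseline.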

Assay [7] has the same target. As to the kind of experiment: OT_ERa_GFPERaERE_0120: Odyssey Thera (OT) 2-hour HeLa Transcription Induction Assay for Estrogen Receptor (AID 2283382). A digest of the protocol: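 Fluorescence-microscopy images of the GFP-ERα/ERE reporter, scored by high-content image algorithms, give the readout. HeLa exposure lasted 2 h, and only signal increase over DMSO was fitted.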

Assay [8] concerns the target Agonist Androgen Response Element (ARE), AR (gene 367) (UniProt P10275). The experiment in a line: OT_AR_ARELUC_AG_1440: Odyssey Thera (OT) 24-hour CHO-K1 Luciferase Assay for Agonist Androgen Response Element (ARE) (AID 2283379). A digest of the protocol: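 Luminescence increase above DMSO, read after a 24 h compound treatment of CHO-K1 cells expressing an androgen response element luciferase reporter, gives the single primary endpoint; concentration-response fitting used the positive direction.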

The target in assay [9] is rat Serotonin Transporter (SERT), Slc6a4 (gene 25553) (UniProt P31652). The experiment in a line: NVS_TR_rSERT: NovaScreen (NVS) Transporter Assay for rat Serotonin Transporter (SERT) (AID 2283375). The gist of the method: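 Rat forebrain membranes were incubated with test chemical for 1 hour; radioligand binding to SERT was measured by filter-based scintillation counting. Primary screen ran in duplicate at 25 uM, with actives followed up in concentration series; DMSO served as negative control.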
Sequence of rat Serotonin Transporter (SERT), Slc6a4 (gene 25553) (P31652 whole entry, looked up): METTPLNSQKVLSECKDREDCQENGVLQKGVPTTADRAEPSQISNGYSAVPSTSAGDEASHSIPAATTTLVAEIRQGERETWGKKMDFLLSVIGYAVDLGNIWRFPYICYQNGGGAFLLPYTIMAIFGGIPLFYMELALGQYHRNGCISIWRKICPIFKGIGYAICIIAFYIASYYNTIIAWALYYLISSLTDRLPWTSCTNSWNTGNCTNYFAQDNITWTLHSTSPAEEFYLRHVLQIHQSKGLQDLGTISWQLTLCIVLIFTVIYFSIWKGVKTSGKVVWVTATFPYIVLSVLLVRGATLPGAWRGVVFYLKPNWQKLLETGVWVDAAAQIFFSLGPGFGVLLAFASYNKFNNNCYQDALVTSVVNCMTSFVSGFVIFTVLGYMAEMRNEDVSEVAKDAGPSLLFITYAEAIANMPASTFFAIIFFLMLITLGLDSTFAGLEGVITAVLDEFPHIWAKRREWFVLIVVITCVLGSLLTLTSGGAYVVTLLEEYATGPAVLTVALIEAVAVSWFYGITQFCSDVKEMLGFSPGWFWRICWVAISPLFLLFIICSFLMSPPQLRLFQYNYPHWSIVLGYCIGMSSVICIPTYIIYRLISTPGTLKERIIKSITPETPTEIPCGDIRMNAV

The test system of assay [10] is rat Norepinephrine Transporter (NET), gene 83511. The experiment in a line: NVS_TR_rNET: NovaScreen (NVS) Transporter Assay for rat Norepinephrine Transporter (NET) (AID 2283373). A digest of the protocol: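 Competitive radioligand displacement at the rat NET using forebrain membrane preparations, 1 h incubation, filter-based scintillation readout. Primary testing in duplicate at a single 25 uM concentration; confirmed actives retested across concentrations.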

“And” between values parts separate entries of the source, which are not always exact repeats. Identical values can stand only once. Results filed as inconclusive are left out. Where a structure was tested more than once in an assay, its records may differ in their call. The source made the active and inactive calls. The calls were made as follows, unless noted: active = hit-call score of the fitted dose curve at least 0.9, where 1 is the maximum; inconclusive = response in the unintended direction; inactive = score below 0.9.

Sequence of Estrogen receptor beta (Homo sapiens) (Q92731 whole entry, looked up, the tested form may be a part): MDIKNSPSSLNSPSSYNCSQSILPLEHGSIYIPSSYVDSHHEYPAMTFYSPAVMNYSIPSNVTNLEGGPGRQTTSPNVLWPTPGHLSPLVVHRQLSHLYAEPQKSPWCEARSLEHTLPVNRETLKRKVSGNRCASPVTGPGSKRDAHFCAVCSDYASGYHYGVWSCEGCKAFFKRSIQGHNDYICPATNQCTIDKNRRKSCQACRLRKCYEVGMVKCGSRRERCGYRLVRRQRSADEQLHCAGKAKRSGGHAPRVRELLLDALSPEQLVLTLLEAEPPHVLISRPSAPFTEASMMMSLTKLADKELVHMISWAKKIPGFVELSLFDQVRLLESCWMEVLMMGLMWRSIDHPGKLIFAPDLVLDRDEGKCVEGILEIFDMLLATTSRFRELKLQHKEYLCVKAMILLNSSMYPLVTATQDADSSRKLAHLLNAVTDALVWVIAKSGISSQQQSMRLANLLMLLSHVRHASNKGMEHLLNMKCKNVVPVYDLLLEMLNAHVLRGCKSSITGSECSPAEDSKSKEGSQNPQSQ
Sequence of Agonist Androgen Response Element (ARE), AR (gene 367) (P10275 whole entry, looked up): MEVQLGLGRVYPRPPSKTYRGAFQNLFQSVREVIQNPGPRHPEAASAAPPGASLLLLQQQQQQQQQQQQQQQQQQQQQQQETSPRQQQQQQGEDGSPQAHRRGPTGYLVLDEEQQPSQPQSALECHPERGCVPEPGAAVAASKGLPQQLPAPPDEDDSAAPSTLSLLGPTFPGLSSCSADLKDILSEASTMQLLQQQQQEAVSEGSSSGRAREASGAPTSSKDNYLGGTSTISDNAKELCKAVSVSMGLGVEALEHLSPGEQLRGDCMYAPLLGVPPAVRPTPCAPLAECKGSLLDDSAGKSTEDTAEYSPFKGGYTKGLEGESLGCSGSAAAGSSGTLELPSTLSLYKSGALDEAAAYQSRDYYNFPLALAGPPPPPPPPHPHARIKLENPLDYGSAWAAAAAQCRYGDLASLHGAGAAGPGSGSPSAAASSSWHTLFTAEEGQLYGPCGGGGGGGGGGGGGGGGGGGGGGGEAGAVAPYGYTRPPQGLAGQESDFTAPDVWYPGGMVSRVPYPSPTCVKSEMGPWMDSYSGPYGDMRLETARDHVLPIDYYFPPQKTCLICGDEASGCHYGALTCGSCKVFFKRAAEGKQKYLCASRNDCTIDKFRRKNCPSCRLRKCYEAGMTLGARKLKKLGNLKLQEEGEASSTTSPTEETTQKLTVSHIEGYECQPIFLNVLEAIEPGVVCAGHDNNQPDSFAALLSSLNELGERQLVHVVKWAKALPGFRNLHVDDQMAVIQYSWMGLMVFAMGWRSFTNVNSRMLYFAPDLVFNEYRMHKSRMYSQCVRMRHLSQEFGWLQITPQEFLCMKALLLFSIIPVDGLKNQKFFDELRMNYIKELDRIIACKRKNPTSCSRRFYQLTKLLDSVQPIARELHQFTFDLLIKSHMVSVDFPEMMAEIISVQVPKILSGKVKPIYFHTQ
Sequence of Estrogen receptor (Homo sapiens) (P03372 whole entry, looked up): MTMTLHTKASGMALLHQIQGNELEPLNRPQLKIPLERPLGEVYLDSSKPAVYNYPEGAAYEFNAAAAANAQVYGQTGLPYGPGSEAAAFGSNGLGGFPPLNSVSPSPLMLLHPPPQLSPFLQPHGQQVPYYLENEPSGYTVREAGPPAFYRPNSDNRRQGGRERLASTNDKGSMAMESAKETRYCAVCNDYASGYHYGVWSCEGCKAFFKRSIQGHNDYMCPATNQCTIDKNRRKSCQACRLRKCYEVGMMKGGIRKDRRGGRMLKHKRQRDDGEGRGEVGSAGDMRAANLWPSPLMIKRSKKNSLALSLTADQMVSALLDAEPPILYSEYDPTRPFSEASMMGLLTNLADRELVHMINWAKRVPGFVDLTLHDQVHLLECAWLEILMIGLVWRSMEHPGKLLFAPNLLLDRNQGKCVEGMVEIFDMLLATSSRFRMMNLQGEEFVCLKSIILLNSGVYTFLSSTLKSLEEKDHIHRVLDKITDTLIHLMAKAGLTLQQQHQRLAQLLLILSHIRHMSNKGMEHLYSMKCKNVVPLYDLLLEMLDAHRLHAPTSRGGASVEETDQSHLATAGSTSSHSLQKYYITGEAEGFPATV
Sequence of human Norepinephrine Transporter (NET), SLC6A2 (gene 6530) (P23975 whole entry, looked up): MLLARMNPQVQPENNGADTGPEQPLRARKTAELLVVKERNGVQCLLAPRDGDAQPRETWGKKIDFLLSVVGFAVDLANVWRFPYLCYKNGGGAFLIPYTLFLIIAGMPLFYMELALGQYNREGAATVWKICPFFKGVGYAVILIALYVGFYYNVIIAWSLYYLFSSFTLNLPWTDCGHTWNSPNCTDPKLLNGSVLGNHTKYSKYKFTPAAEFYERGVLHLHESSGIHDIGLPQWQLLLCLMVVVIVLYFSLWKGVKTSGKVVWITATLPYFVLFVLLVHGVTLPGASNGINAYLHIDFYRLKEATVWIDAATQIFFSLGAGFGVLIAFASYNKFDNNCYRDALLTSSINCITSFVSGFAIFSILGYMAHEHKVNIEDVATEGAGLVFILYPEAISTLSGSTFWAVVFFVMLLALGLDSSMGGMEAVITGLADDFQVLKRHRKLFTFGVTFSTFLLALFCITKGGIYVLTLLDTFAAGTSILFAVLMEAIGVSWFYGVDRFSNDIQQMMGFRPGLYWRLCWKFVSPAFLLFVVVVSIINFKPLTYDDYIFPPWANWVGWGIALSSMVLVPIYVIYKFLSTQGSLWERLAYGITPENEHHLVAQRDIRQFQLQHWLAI
Sequence of Peroxisome proliferator-activated receptor gamma (Homo sapiens) (P37231 whole entry, looked up): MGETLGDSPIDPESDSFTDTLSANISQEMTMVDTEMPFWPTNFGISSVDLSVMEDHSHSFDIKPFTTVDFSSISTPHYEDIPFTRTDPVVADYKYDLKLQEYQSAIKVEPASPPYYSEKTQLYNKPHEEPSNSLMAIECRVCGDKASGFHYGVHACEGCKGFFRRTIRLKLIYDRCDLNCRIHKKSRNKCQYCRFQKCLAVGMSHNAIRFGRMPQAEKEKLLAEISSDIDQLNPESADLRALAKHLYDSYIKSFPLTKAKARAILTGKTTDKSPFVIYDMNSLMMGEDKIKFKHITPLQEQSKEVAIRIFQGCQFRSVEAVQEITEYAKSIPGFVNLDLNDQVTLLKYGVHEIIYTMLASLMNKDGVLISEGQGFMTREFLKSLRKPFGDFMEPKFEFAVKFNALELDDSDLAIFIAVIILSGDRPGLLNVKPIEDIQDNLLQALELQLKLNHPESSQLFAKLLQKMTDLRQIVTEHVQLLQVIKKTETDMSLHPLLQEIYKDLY

On to `CC/C(=C(\c1ccccc1)c1ccc(OCCN(C)C)cc1)c1ccccc1`, for which the concentration at half-maximal activity (AC50) in assay [1] is 3.1 µM (active); in [3] it was 6.98 µM (active); in [4], 3.85 µM (active). Also, the outcome in assay [2] was inactive.

Take `CCCCCCCCOS(=O)(=O)O`: the result in assay [2], in [5], in assay [6] and in [7] was inactive.

For the compound `OC[C@H]1O[C@@H](O[C@H]2[C@H](O)[C@@H](O)[C@H](O)O[C@@H]2CO)[C@H](O)[C@@H](O)[C@H]1O`, the result in assay [8], in assay [5] and in assay [6] was inactive.

As for `CC(C)Cc1ccccc1`, the outcome in [9] was inactive.

Turning to `C[C@]12CC[C@@H]3c4ccc(O)cc4CC[C@H]3[C@@H]1CC[C@@H]2O`, the AC50 in [1] is 1.74 µM (active); in [3], 0.17 µM (active). For the same compound, in [2], the call was inactive.

Take `CC1=CCC(=C(C)C)CC1`: the compound was called inactive in [2], in assay [6] and in [7].

Take `C=C(C)C(=O)OCCC(C)OC(=O)C(=C)C` (stereo not given): the concentration at half-maximal activity (AC50) in assay [2] was 20.1 µM (active). Besides, the call in assay [7] was inactive.

`CCC(=O)OCC=Cc1ccccc1`: the half-maximal activity concentration (AC50) in [3] was 29.2 µM (active).

`CCCCCCOc1ccc(O)cc1`: the compound was called inactive in assay [2] and in [8]. Also, the half-maximal activity concentration (AC50) in assay [5] is 12 µM (active); in [6], 88.9 µM (active); in assay [7], 69.5 µM (active).

As to `CCO[Si](CC)(OCC)OCC`, the result in assay [8], in assay [5] and in assay [6] was inactive.

On to `CC(C)(C)c1ccc(S)cc1`, for which the compound was classed as inactive in assay [2] and in [5].

As for `[Cl][Dy]([Cl])[Cl]`, the AC50 in assay [1] is 17.4 µM (active).

Regarding `O=C(O)c1ccccc1O`, the result in assay [2] and in assay [6] was inactive.

Regarding `C1CCCNCC1`, the outcome in assay [2], in assay [5], in assay [6] and in assay [7] was inactive.

Turning to `C#C[C@]1(O)CC[C@H]2[C@@H]3CCc4cc(O)ccc4[C@H]3CC[C@@]21C`, the AC50 in assay [1] was 1.32 µM (active); in assay [2], 15.6 µM (active); in assay [10], 5.14 µM (active); in assay [3] it was 0.463 µM (active); in [9] it was 2.39 µM (active); in assay [4], 514 nM (active) and 517 nM (active) and 623 nM (active). The result in assay [2] was inactive.

By AC50 is commonly meant the midpoint of the concentration-response curve, whichever way the signal moves.

These data come from PubChem BioAssay (EPA / NIEHS).
